Screening results (PubChem BioAssay)
An excerpt weighted towards active compounds, which were near 2.6% of everything screened.
PAFAH2 inh: inhibitors of human PAFAH2. 340,000 tested, 0.99% active. AID 492956. Q99487. recombinant PAFAH2, FP-rhodamine activity probe, fluorescence polarization. inhibition, % at 3.39 µM;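 active = inhibition above the mean over all tested compounds plus 3 SD, cut at about 30% in these data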;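 note: inhibitors block probe labeling of enzyme so polarization drops; 0% = enzyme with DMSO and 100% = wells lacking PAFAH2 protein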
pPAFAH FP inh: pPAFAH (human) enzyme inhibition; inhibition, % at 3.39 µM; AID 463082; 330,000 tested, 1.5% active; recombinant pPAFAH, FP-rhodamine probe fluorescence polarization; Q13093;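 active = inhibition above the mean inhibition across the screen plus 3 SD, cut at about 25% in these data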;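 note: inhibitors block binding of the rhodamine activity-based probe so polarization drops; 0% = enzyme with DMSO and 100% = wells lacking pPAFAH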
Target sequence (Q13093 whole entry, looked up): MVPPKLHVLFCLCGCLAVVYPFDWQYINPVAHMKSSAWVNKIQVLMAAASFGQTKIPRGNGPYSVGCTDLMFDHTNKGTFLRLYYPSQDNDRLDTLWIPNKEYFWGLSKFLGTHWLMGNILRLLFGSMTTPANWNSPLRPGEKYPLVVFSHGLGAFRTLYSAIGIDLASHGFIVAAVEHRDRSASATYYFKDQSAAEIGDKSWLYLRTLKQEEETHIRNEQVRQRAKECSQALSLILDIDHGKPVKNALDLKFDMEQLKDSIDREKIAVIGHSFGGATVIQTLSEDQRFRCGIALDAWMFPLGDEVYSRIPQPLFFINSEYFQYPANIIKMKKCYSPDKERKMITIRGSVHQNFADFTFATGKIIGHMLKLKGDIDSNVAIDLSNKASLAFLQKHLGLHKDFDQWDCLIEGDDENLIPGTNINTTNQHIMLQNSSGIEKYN
PKA-R1A act: activates the PKA-R1A holoenzyme complex. activation, % at 11.4 µM. 340,000 tested, 0.083% active. PKA-R1A dissociation, Cy5-IP20 fluorescence polarization; scaled: DMSO 0%, 113 µM cGMP 100%;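 active = percent activation above the mean of all tested compounds plus 3 SD, cut at about 19% in these data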;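 note: higher means more PKAc released from R1A so a rise in polarization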
PAFAH1B2 FP inh: PAFAH1B2 (human) inhibition | recombinant PAFAH1B2, FP-rhodamine activity probe, fluorescence polarization | inhibition, % at 3.39 µM | 340,000 tested, 1.2% active;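 active = inhibition above the mean of all tested compounds plus 3 SD, cut at about 24% in these data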;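 note: 0% = enzyme with DMSO and 100% = wells lacking PAFAH1B2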
Target sequence (P68402 whole entry, looked up): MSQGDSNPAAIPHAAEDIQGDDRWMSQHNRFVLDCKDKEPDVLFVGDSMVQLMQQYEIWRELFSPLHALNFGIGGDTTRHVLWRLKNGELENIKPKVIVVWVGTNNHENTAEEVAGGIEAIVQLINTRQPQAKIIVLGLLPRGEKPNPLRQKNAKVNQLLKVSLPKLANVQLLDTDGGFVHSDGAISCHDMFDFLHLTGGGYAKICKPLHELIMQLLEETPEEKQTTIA
PKA-R2B activ: PKA-R2B complex activation. 340,000 tested, 0.079% active. PKA-R2B holoenzyme dissociation, Cy5-IP20 fluorescence polarization; R2B truncated from residue 108, S112A mutant; 0% DMSO only, 100% 113 µM cGMP. P22694+P31323. activation, % at 11.4 µM. AID 504700;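 active = activation above a cutoff set at the mean over all compounds plus 3 SD, cut at about 18% in these data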;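 note: higher means more holoenzyme dissociation and a rise in polarization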
PAFAH1B3 FP inh: inhibitors of human PAFAH1B3. AID 492972. inhibition, % at 3.39 µM. 340,000 tested, 0.28% active. Q15102. recombinant PAFAH1B3, FP-rhodamine probe, fluorescence polarization;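 active = inhibition above the screen-wide average of all tested compounds plus 3 SD, cut at about 25% in these data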;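 note: 0% = enzyme with DMSO only and 100% = wells lacking PAFAH1B3 protein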
* = called active by the depositor; . = no result given.

SMILES	PAFAH2 inh	pPAFAH FP inh	PKA-R1A act	PAFAH1B2 FP inh	PKA-R2B activ	PAFAH1B3 FP inh
COc1ccc(S(=O)(=O)N(C)c2ccc(C(=O)NCC3CCCO3)cc2)cc1OC (stereo not drawn)	0.9	-3.6	-12.0	1.3	-2.4	0.9
O=C(O)c1cccc(S(=O)(=O)N(Cc2ccccc2)c2ccccc2)c1	7.2	-0.7	-11.2	25.6*	2.2	3.0
O=C(C(c1ccccc1)c1ccccc1)N1CCN(Cc2ccc(Br)cc2)CC1	-3.7	-0.6	-5.6	24.3*	4.0	4.0
CC(C)(C)S(=O)(=O)N1Cc2cc(=O)n(Cc3ccccc3)c(CCO)c2[C@H]1CCO	-1.8	.	-11.8	-2.0	-11.3	13.7
Cn1c(=S)[nH]c2sc3c(c2c1=O)CCC(C(C)(C)C)C3 (stereo not drawn)	14.8	0.2	-1.1	43.5*	-7.0	1.8
O=C(O)c1cccc(Cn2c(Cl)c(/C=N/Nc3ccccc3)sc2=O)c1	12.8	26.8*	-4.3	-0.9	-5.4	9.7
O=C(CCNC(=O)C1CCN(S(=O)(=O)c2ccc(F)cc2)CC1)NCc1ccncc1	-5.8	-1.0	-0.5	4.8	-4.5	13.4
CCC1(C)CN=C(c2ccccc2)NC1 (stereo not drawn)	0.2	.	-3.9	2.2	-13.1	15.6
NS(=O)(=O)c1ccc(NC(=O)COC(=O)CCC2CCCC2)cc1	5.4	-2.9	3.6	4.3	-2.2	0.2
O=C(O)c1ccc(NS(=O)(=O)c2ccc(Cl)c(Cl)c2)cc1O	2.0	4.6	-8.8	32.6*	0.3	2.1
CCN(Cc1ccccc1)c1ccccc1	13.4	.	-12.6	4.6	0.9	8.7
CCNc1ccccc(C(=O)/C=C/c2ccc3c(c2)OCO3)c1=O	29.9*	31.7*	8.0	5.5	4.0	8.2
O=C(O)c1ccccc1-c1ccccc1C(=O)NCc1cccc(C(F)(F)F)c1	-4.3	-3.2	5.4	28.8*	4.8	-2.8
CCCC(=O)N(c1ccc2oc(=O)sc2c1)S(=O)(=O)c1cccs1	34.6*	10.2	-0.9	5.7	6.9	14.1
COc1ccc2c(/C=N/Nc3ccc(C(=O)O)cc3)c[nH]c2c1	-3.5	27.8*	4.3	-1.4	2.3	6.3
Cc1ccc(C)c(N2CCN(C(=O)c3cc(S(=O)(=O)N4CCCC4)cn3C)CC2)c1	3.7	-1.1	-4.5	0.7	6.3	9.9
CN(C(=O)COC(=O)c1cc(-c2ccccc2Cl)nc2ccccc12)C1CCS(=O)(=O)C1 (stereo not drawn)	-1.0	27.4*	1.6	-0.3	-4.0	3.9
O=C1Nc2ccccc2SC(c2ccccc2)C1O (stereo not drawn)	12.2	34.2*	-1.4	5.7	0.4	0.7
C=CCOc1ccc(C2OC34CCCCC3C(C#N)(C#N)C2(C#N)C(=N)O4)cc1 (stereo not drawn)	56.2*	10.0	-0.3	42.3*	5.8	50.9*
CCCNC(=O)c1ccc2c(=O)c(O)c(-c3ccc(OC)cc3)[nH]c2c1	-16.0	13.2	9.0	1.7	3.4	13.8
CN1CCN(C(=O)CSc2nc(-c3cccs3)cc(-c3cccs3)c2C#N)CC1	19.1	27.5*	-2.0	4.0	5.7	5.7
O=S(=O)(c1ccc(F)cc1)N1CCC2(CC1)OCCN2S(=O)(=O)c1cccs1	8.5	13.7	-13.1	28.1*	-19.0	1.3
CN(NS(=O)(=O)c1ccc(Cl)cc1)c1ncc(C(F)(F)F)cc1Cl	-1.6	-3.4	4.5	27.9*	2.5	4.5
COc1ccc2nc(C)cc(SCC(=O)N/N=C/c3ccc(O)c(O)c3)c2c1	19.4	28.9*	1.1	1.8	-11.6	11.4
O=C(NCCO)Nc1ccc2nsnc2c1	5.8	3.5	0.0	4.8	-12.0	3.5
SMILES	PAFAH2 inh	pPAFAH FP inh	PKA-R1A act	PAFAH1B2 FP inh	PKA-R2B activ	PAFAH1B3 FP inh
C[C@H](CO)N1C[C@H](C)[C@@H](CN(C)S(=O)(=O)c2ccc(Oc3ccccc3)nc2)OCc2cn(nn2)CCCC1=O	.	.	0.1	.	0.1	.
Cc1cc(C)cc(NS(=O)(=O)c2cccs2)c1	-0.4	11.9	-6.1	8.1	-9.6	13.8
COc1ccc(CCNC(=O)c2ccc(COc3ccccc3OC)o2)cc1	1.7	3.1	-3.3	-2.8	3.2	3.7
C[C@@H]1CN([C@H](C)CO)S(=O)(=O)c2ccc(Br)cc2O[C@H]1CN(C)C(=O)Nc1cccc(F)c1	.	.	-0.1	.	-3.8	.
O=C(OCC(=O)C12CC3CC(CC(C3)C1)C2)c1ccc(O)cc1	84.2*	2.8	-7.3	25.7*	-16.9	0.7
CN(CCO)c1nc(N)c2c(N)nc3c(c2c1C#N)CC(=O)N3Cc1cccs1	6.3	15.6	-8.5	7.9	-4.1	9.8
Cc1nc(Br)c(Br)n1Cc1ccccc1	.	.	-0.9	.	-3.6	.
O=c1[nH]c(C2CCN(S(=O)(=O)c3cccc([N+](=O)[O-])c3)CC2)nc2c1nnn2Cc1ccccc1	0.5	5.2	-4.9	1.6	-2.3	6.8
Cc1ccc(/C=C/C(=O)O)cc1S(=O)(=O)Nc1ccccc1C(=O)O	7.3	-1.9	5.6	2.9	-13.1	-1.5
Oc1ccc(Cl)cc1/C=C/c1ccc2cccc(O)c2n1	6.3	.	3.3	5.8	-0.6	17.7
Cc1ccc(S(=O)(=O)Nc2cc(C(=O)O)ccc2N2CCCCC2)cc1	2.9	12.1	9.1	8.7	3.9	-3.1
COc1cc(C2Nc3cccc4cccc(c34)N2)cc(OC)c1OC(C)=O	-8.3	10.8	-10.4	7.2	-5.2	31.8*
CC(=O)Nc1ccc(NC(=O)C(C)OC(=O)c2ccccc2NS(=O)(=O)c2cccs2)cc1 (stereo not drawn)	5.3	1.3	-2.8	0.8	-4.2	5.3
COc1ccc(S(=O)(=O)/N=C2\C=C(Nc3ccc(O)cc3)C(=O)c3ccccc32)cc1	43.2*	25.7*	-7.2	24.8*	2.1	70.4*
CCn1c(C)c(C(C)=O)c(NCc2ccccc2)nc1=S	3.5	26.3*	-6.0	15.1	0.7	2.5
O=[N+]([O-])c1cc(CN2CCCC2)c2cccnc2c1O	36.0*	66.0*	-6.6	4.3	3.2	19.2
COc1cc(/C=N/Nc2nc3c(c(=O)n(C)c(=O)n3C)n2Cc2ccccc2)ccc1OC(=O)c1ccco1	2.0	34.5*	-4.2	0.3	-5.7	14.8
Cc1cccc2sc(NC(=O)C3CCN(C(=O)c4ccco4)CC3)nc12	2.6	-5.0	-8.0	0.5	4.3	3.5
COc1ccccc1/C=C/C=N/NC(=O)c1ccccn1	0.4	0.1	-8.9	-3.9	-1.2	1.5
O=c1oc(Cl)c(Cl)c2ccccc12	34.8*	2.4	7.5	0.2	11.5	16.3
CC1CCc2c(sc(NC(=O)c3ccccc3C(=O)O)c2C#N)C1 (stereo not drawn)	-2.4	0.7	3.3	-0.7	0.7	1.8
